# Experimental data: PubChem BioAssay AID1851 (National Center for Advancing Translational Sciences (NCATS), 2009)
# “And” between values parts separate entries of the source, which are not always exact repeats. Identical values can stand only once. Screen size: about 16,000 compounds; about 4,000 (25%) were called active. Inconclusive results (about 26%) are left out. The list is a sample of the results. Unmarked numbers belong to inactive results. The call rests on the fitted dose curve; in most records, active means well fitted curve in the direction sought with a large enough effect; inconclusive means small, poorly fitted or top-dose-only effect, or effect the other way; inactive means no such curve, though single readings can be large or run the other way.
# Biological target: Cytochrome P450 2C9 (Homo sapiens) (UniProt P11712)
# Assay: Cytochrome panel assay with activity outcomes
# Settings: recombinant CYP, pro-luciferin dealkylation, luminescence, p450-cyp2c9; series mostly up to 57.1 µM; activity, negative = inhibition: at the top concentration
# On the % scale 0 is the no-effect control and ±100 the full control effect.
# Cytochrome P450 2C9 (Homo sapiens), sequence (P11712 whole entry, looked up): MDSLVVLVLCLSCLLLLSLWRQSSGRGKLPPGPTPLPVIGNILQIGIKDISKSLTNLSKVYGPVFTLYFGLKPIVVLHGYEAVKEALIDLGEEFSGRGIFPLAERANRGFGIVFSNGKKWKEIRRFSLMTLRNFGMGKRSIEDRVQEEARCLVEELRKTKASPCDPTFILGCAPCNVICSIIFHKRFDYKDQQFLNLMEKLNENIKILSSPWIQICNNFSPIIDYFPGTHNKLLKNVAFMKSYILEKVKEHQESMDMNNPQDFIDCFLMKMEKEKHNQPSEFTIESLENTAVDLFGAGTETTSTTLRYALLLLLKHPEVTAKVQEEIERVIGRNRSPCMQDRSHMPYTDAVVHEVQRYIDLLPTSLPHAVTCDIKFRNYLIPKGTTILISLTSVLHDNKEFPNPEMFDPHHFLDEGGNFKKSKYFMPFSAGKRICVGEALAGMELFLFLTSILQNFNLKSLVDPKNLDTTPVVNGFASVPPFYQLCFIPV
Structure (SMILES),"activity, negative = inhibition",AC50
COc1cccc(Cn2c(=O)c(-c3ccc(Cl)cc3)nc3cnc(N4CCN(C)CC4)nc32)c1,13%,
CS(=O)(=O)N1CCC[C@@]2(CCN(c3ccncc3)C2)C1,6.86%,
O=C(O)CN(CCOCCOCCN(CC(=O)O)CC(=O)O)CC(=O)O,6.97%,
O=C(c1cccc(F)c1)N1CCC[C@@]2(CCN(c3ccccc3)C2)C1,4.38%,
CC(=O)OC[C@@H]1O[C@@H](O/N=C2/C[C@@H](O)[C@@H](O)[C@@H]3[C@@H]4C(=O)N(c5cccc(Oc6ccccc6)c5)C(=O)[C@H]4CC[C@H]23)[C@H](OC(C)=O)[C@H](OC(C)=O)[C@@H]1OC(C)=O,1.66% [at 11.4 µM],
COC(=O)[C@@]1(Cc2ccccc2)[C@H]2c3cc(C(=O)N4CCCC4)n(Cc4ccc(O)c(OC)c4)c3C[C@H]2CN1C(=O)c1ccccc1,,2.51 µM (active)
Cc1ccc(Nc2nc(-c3sc(NC(=O)c4ccc([N+](=O)[O-])cc4)nc3C)cs2)cc1,-23.8%,
COC(=O)c1nnn(Cc2ccccc2)c1N,8.99%,
FC(F)(F)c1ccccc1-c1cc(NCc2ccccc2)ncn1,1.84% [at 2.29 µM],
O=C1C[C@@H](O)[C@@H](O)[C@H]2[C@@H]3C(=O)N(c4cccc(Oc5ccccc5)c4)C(=O)[C@@H]3CC[C@H]12,-10.3% [at 11.4 µM] and 1.22% [at 11.4 µM],
O=C(CSc1nc2ccccc2o1)NC(=O)NCc1ccccc1,,7.08 µM (active)
CC(C)CN1CCC2(CC1)CCN(C(=O)c1cccc(F)c1)CC2,0.497%,
CC(C)(C)c1cc2cccnc2n1Cc1ccccc1,1.4%,
CCOC(=O)c1c(C)[nH]c(C)c1C(=O)COC(=O)c1ccc(S(=O)(=O)N(CC)CC)cc1,,0.355 µM (active)
CN1CCN(c2ncc3ncc(=O)n(CCc4ccccc4)c3n2)CC1,-24.4%,
COc1ccccc1-c1nccc(NCc2ccccc2)n1,4.32% [at 2.29 µM],
NC(=S)c1ccc[n+]([C@@H]2O[C@@H](COP(=O)([O-])OP(=O)(O)OC[C@@H]3O[C@@H](n4cnc5c(N)ncnc54)[C@@H](OP(=O)(O)O)[C@H]3O)[C@@H](O)[C@H]2O)c1,-19.2%,
COc1c(O)ccc2c1CN1CCc3cc4c(cc3[C@@H]1C2)OCO4,1.47% [at 11.4 µM],
CN(CCc1ccc(Cl)c(Cl)c1)CCN1CCCCCC1,-6.84%,
COC(=O)[C@@]1(Cc2ccc(F)cc2)[C@H]2c3cc(C(=O)N4CCCC4)n(CCN4CNCC4=O)c3C[C@H]2CN1C(=O)c1ccccc1,,7.94 µM (active)
O=c1cnc2cnc(N3CCOCC3)nc2n1CCc1ccccc1,,10 µM (active)
O=C(NC(=S)N(Cc1ccccc1)Cc1ccccc1)c1ccccc1F,,0.891 µM (active)
COc1ccccc1CNCc1cccs1,5.82%,
COCCn1c(=O)c(-c2cccc(C#N)c2)nc2cnc(Oc3ccccc3)nc21,,7.94 µM (active)
CC[C@H](NC(=O)c1c(C)c(-c2ccccc2)nc2ccccc12)c1ccccc1,-5.92%,
Cc1cc(C(=O)NNC(=S)NC(C)c2ccccc2)c2ccccc2n1 (stereo not given),,3.16 µM (active)
Cc1nnc(NC(=O)CSc2ncnc3c2cnn3-c2ccccc2C)s1,-21.4%,
C/C(=N\NC(N)=S)c1ccc[nH]1,-7.98% [at 11.4 µM],

Structure (SMILES),"activity, negative = inhibition",AC50
Cc1cccc(C)c1NC(=O)C(c1ccccc1)N1CCC1=O (stereo not given),5.54%,
O=C1N=C(N2CCOCC2)S/C1=C\C=C/c1ccccc1,-8.55%,
Clc1ccccc1-c1nc(NCCN2CCOCC2)c2ccccc2n1,24.6% [at 2.29 µM],
O=c1cc(N2CCOCC2)oc2c(-c3ccccc3)cccc12,-20%,
CCN(CC)Cc1c(O)ccc2c(=O)c(Oc3ccccc3OC)coc12,,7.94 µM (active)
O=C(O)c1ccc2c(c1)C(=O)N(C(Cc1ccc(O)cc1)C(=O)O)C2=O (stereo not given),-5.05%,
O=C1C2C3C=CC(C2C(=O)N1CN1CCOCC1)C1C2C(=O)N(CN4CCOCC4)C(=O)C2C31 (stereo not given),-4.42% [at 11.4 µM],
CO/N=C(\C)CCN1CCCc2nc(C)c(C)cc21,-0.836% [at 11.4 µM],
Cn1cccc1C(=O)N1CCC2(CC1)CCN(C(c1ccccc1)c1ccccc1)CC2,12.5%,
CN1CCN(c2ncncc2-c2ccccc2C(F)(F)F)CC1,10.5% [at 2.29 µM],
CC1CCC(=NNC(=O)Cc2ccccc2)CC1 (stereo not given),-15.6%,
Cc1cccc(N(CC(=O)NC2CCCC2)C(=O)c2cc3cc4cccc(C)c4nc3s2)c1C,,0.794 µM (active)
CC(=O)Nc1sc2c(c1C(N)=O)CCCC2,-29.9%,
Cc1ccc(NC(=O)/C(=C\c2ccc([N+](=O)[O-])cc2)NC(=O)c2ccccc2)cc1,,11.2 µM (active)
COC(=O)c1c(NC(=O)c2ccco2)sc2c1CCC2,,2.82 µM (active)
COc1ccc(CNc2ncncc2-c2ccccc2CN(C)C)c(OC)c1,-5.35% [at 2.29 µM],
CCOc1cc(NC(=S)Nc2cccc(C)c2)c(OCC)cc1NC(=O)CC(C)C,-19.7%,
COc1ccccc1NC(=O)Cn1cncc1-c1ccc([N+](=O)[O-])cc1,-12.7%,
CCn1c2ccc(Cl)cc2c2nc3ccccc3nc21,,10 µM (active)
Cc1nc2c(ccc3nc(NC(=O)c4ccc5c(c4)OCCO5)sc32)s1,,0.708 µM (active)
CC(=O)N(CC(=O)O)c1ccccc1C(=O)O,-20.7%,
COc1ncc2nc(-c3cc(F)cc(F)c3)c(=O)n(C[C@H]3CCCO3)c2n1,-21.8%,
Cc1nn(C)cc1C(C(=O)NC1CCCCC1)N(C(=O)Cc1cccs1)c1ccc(C(C)C)cc1 (stereo not given),,25.1 µM (active)
Cn1c(=O)c2c(nc(C(=N)SCC(=O)O)n2C)n(C)c1=O,-13.3% [at 11.4 µM],
Clc1cccc(Nc2ncnc3ccc(Br)cc23)c1,,14.1 µM (active)
CSc1c(-c2ccccc2)nc2ccccc2c1C(=O)O,-28.5%,
CS(=O)(=O)Nc1cccc(-c2nc(N3CCNCC3)c3ccccc3n2)c1,-1.92% [at 2.29 µM],
